Here are results for nine compounds from PubChem BioAssay (NCATS).

Unmarked numbers belong to inactive results. Results filed as inconclusive are left out. Entries that show only a call come without a potency. Calls of active or inactive are those of the source. The call rests on the fitted dose curve; in most records, active means well fitted curve in the direction sought with a large enough effect; inconclusive means small, poorly fitted or top-dose-only effect, or another doubt; inactive means no such curve, though single readings can be large; an effect the other way counts as inactive or inconclusive.

Chain of Cytochrome P450 3A4 (Homo sapiens) (P08684 whole entry, looked up): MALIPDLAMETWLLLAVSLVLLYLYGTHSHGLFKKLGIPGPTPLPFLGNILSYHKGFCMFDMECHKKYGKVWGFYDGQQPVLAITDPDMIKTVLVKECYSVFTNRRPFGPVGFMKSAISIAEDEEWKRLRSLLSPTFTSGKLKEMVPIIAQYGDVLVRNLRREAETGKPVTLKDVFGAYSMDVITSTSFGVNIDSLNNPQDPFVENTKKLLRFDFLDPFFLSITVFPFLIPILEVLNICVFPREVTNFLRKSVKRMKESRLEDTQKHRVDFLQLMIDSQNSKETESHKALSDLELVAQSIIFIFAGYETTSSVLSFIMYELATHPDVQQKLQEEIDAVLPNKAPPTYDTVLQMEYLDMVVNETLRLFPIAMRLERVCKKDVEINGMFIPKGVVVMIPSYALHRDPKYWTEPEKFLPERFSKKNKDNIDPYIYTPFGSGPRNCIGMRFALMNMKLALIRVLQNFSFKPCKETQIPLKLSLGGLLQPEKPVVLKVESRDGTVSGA

System in the first assay: not listed separately
In words: Cellular Toxicity (caspase-3) H-4-II-E (AID 663).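 Further: cells exposed to compound for 16 hr before readout.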 Conditions: H-4-II-E rat hepatoma, scaled: DMSO 0%, 100 µM tamoxifen 100%; series mostly up to 92.2 µM. In short, it runs like this: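 H-4-II-E rat hepatoma, 1500 cells/well, 5 hr settle at 37 °C; compound 16 hr, 37 °C, complete medium; Caspase-Glo 3/7, 20 min RT; luminescence. DMSO = 0%, 100 uM tamoxifen = 100%; Hill-equation AC50.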
As for `Cc1ccc(N)cc1O`, the compound was classed as inactive.

For the compound `CC(=O)O[C@@H]1CC(C)=C2[C@H]1[C@H](C)CC[C@H]2/C=C(\C)C(=O)O`, the compound was classed as inactive.

Consider `Nc1ccccc1N`, for which the call was inactive.

System in the next assay: not listed separately
Kind of assay: Cellular Toxicity (caspase-3) Hek293 (AID 664).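 Further: cells exposed to compound for 16 h at 37 °C before readout.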 The following applies: HEK293 caspase-3 activation, DMSO = 0%, 100 µM tamoxifen = 100%; series mostly up to 92.2 µM. In short, it runs like this: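 Luminescent Caspase-Glo 3/7 readout (aminoluciferin release) in HEK293 cells after 16 h compound treatment, 37 °C. Normalization: DMSO = basal, 100 uM tamoxifen = 100% stimulation. Concentration-response fitted with standard Hill equation for AC50.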
With `Cc1ccc(N)cc1O`, the outcome was inactive.

As for `CC(=O)O[C@@H]1CC(C)=C2[C@H]1[C@H](C)CC[C@H]2/C=C(\C)C(=O)O`, the outcome was inactive.

For the compound `Nc1ccccc1N`, the result was inactive.

System in a further assay: not listed separately
Kind of assay: Cellular Toxicity (caspase-3) N2a (AID 665).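 Further: compound exposure lasted 16 h at 37 °C before readout.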 The following applies: N2a cells, luminescence, normalized: DMSO 0%, 10 µM staurosporine 100%; series mostly up to 92.2 µM. In short, it runs like this: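 Luminescent Caspase-Glo 3/7 readout in N2a mouse neuroblastoma cells after 16 h compound exposure at 37 °C. Signal scaled to DMSO (basal) and 10 uM staurosporine (100%). Concentration-response fitted with Hill equation for AC50.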
For `Cc1ccc(N)cc1O`, the compound was classed as inactive.

For `CC(=O)O[C@@H]1CC(C)=C2[C@H]1[C@H](C)CC[C@H]2/C=C(\C)C(=O)O`, the outcome was inactive.

`Nc1ccccc1N`: the call was inactive.

System in another assay: not listed separately
Kind of assay: Cellular Toxicity (caspase-3) NIH 3T3 (AID 666). Conditions: NIH 3T3 caspase-3 activation, apoptosis/toxicity, 0% DMSO, 100% is 100 µM tamoxifen; series mostly up to 92.2 µM. In short, it runs like this: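 NIH 3T3, 1000 cells/well, 5 hr settle then 16 hr compound at 37°C; Caspase-Glo 3/7, 20 min RT, luminescence. DMSO = basal, 100 uM tamoxifen = 100%. Hill-equation AC50, qHTS.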
Consider `Cc1ccc(N)cc1O`, for which the compound was called inactive.

On to `CC(=O)O[C@@H]1CC(C)=C2[C@H]1[C@H](C)CC[C@H]2/C=C(\C)C(=O)O`, for which the compound was classed as inactive.

For the compound `Nc1ccccc1N`, the call was inactive.

System in another assay: not listed separately
In words: Cellular Toxicity (caspase-3) Renal Proximal Tubule (AID 667).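 Further: cells exposed to compound for 16 hours at 37 °C before detection.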 The following applies: renal proximal tubule cells, primary cells freshly taken from rat, solvent-only wells 0%, staurosporine 100%; series mostly up to 91.7 µM. In short, it runs like this: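 Caspase 3/7 activation measured by luminescent aminoluciferin release in primary rat proximal tubule cells after 16 hr compound exposure at 37 °C. AC50 from Hill-fitted concentration-response, scaled between DMSO and 10 uM staurosporine.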
Regarding `Cc1ccc(N)cc1O`, the compound was called inactive.

Regarding `CC(=O)O[C@@H]1CC(C)=C2[C@H]1[C@H](C)CC[C@H]2/C=C(\C)C(=O)O`, the call was inactive.

Regarding `Nc1ccccc1N`, the outcome was inactive.

For a further assay, the target named is Cytochrome P450 3A4 (Homo sapiens) (UniProt P08684). In words: qHTS Assay for Inhibitors and Substrates of Cytochrome P450 3A4 (AID 884). Further: nearly all actives have a fitted effect of over 50% in size. Further: potency means the concentration at half of the fitted maximal effect. The following applies: recombinant CYP3A4, Luciferin-PPXE luminescence; series mostly up to 57.1 µM. In short, it runs like this:
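Luminescent readout of luciferin produced by CYP3A4 (20 nM) dealkylation of Luciferin-PPXE, 25 uM (its KM). NADPH-driven reaction ran 60 min at RT after 10 min compound preincubation; data scaled to 57 uM ketoconazole as 100% inhibition.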
For `Cc1ccc(N)cc1O`, the Potency entry was “inactive”.

Regarding `COc1ccc2c(OC)c3ccoc3nc2c1OC`, the Potency was 12.6 µM (active).

For the compound `CC(=O)O[C@@H]1CC(C)=C2[C@H]1[C@H](C)CC[C@H]2/C=C(\C)C(=O)O`, the Potency result was “inactive”.

In the case of `Nc1nc2c(ncn2[C@@H]2O[C@H](CO)[C@@H](O)[C@H]2O)c(=O)[nH]1`, the Potency result is “inactive”.

Consider `CC(C)C(N)C(=O)OCCOCn1cnc2c(=O)[nH]c(N)nc21` (centres undefined), for which the Potency result was “inactive”.

Another assay shares this target. Kind of assay: qHTS Assay for Activators of Cytochrome P450 3A4 (AID 885). Further: nearly all actives have a fitted effect of over 65% in size. The following applies: recombinant CYP3A4, Luciferin-PPXE luminescence, 60 min; series mostly up to 57.1 µM. In short, it runs like this:
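CYP3A4 activity: Luciferin-PPXE O-dealkylation, 25uM substrate, 200mM KPO4, RT throughout. Read-out is luciferase luminescence; higher values reflect activation.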
In general terms: Quantitative high-throughput screening tests each substance at several concentrations.
With `CC(=O)c1cc2c(cc1O)OC(C)(C)C=C2`, the outcome was inactive.

Consider `Cc1ccccc1CN1C2=NCCN2C(=O)C2=C1CCN(Cc1ccccc1)C2`, for which the activity change, positive = activation is -40.7% [at 11.4 µM].

With `COc1ccc(C[C@H](N)C(=O)N[C@@H]2[C@H](O)[C@H](n3cnc4c(N(C)C)ncnc43)O[C@@H]2CO)cc1`, the result was inactive.

As for `COc1ccc2c(OC)c3ccoc3nc2c1OC`, the outcome was inactive.
